The text below walks through data of PubChem BioAssay.

For part of these data: Measured potencies and affinities stand elsewhere.

Test [1] can be described thus: blockers of polyQ-driven CASP3 activation – cell-based (AID 1583). Particulars: polyglutamine-induced caspase-3 activation, cell assay; stronger effect = higher value;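 tested at 10 µM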.
Test [2] is described as follows: yeast 75Q aggregation reduction – 75Q-TubU reporter (AID 1593). Particulars: Yeast 75Q polyglutamine aggregation reporter.
A short description of test [3]: restoration of touch response, mutant HTT neurons – whole organism, C. elegans mechanosensory neurons, N-terminal huntingtin (AID 1599). Particulars: C. elegans polyQ-huntingtin mechanosensory neurons, stronger effect = higher value.
Test [4] is described as follows: blockers of cytochrome c efflux from mitochondria – biochemical, purified mitochondria (AID 1603).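 Note: mouse liver mitochondria challenged with calcium chloride; signal normalized to the plate average as 100%.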 Particulars: stronger effect = lower value.
Test [5] can be described thus: polyglutamine aggregate formation blockers (AID 1604). Particulars: polyglutamine-induced protein aggregation inhibition assay; stronger effect = higher value; tested at 2.5 µM.

By inhibition is commonly meant the change of the read-out against control, counted positive when it falls. For `O=c1cc[nH]c(=S)[nH]1`, in test [1], the inhibition was 2.52%. Moreover, the score in test [2] is 1.24. This compound registered a rescue above control in test [3] of 1.48. Besides, the cytochrome c release ratio in test [4] is 1.09. In test [5], this compound displayed an inhibition of aggregation of 41.5%.
Taken in the same sequence, the figures for `NC(N)=NS(=O)(=O)c1ccc(N)cc1` were -31.1%, 1.49, -3.67, 1.37 and 93.6%.
Taken in the same sequence, the figures for `O=C1OCCN1/N=C/c1ccc([N+](=O)[O-])o1` were 4.31%, 0.66, 4.89, 1.17 and 27%.
For `CC1=C(C(=O)O)N2C(=O)[C@@H](NC(=O)[C@H](N)c3ccc(O)cc3)[C@H]2SC1`, in test [1], the inhibition was -20.4%. Besides, the score in test [2] is 1.38. In test [3], this compound had a rescue above control of 2.74. The cytochrome c release ratio in test [4] came out at 0.96. Also, in test [5], the inhibition of aggregation came out at 74.6%.
Taken in the same sequence, the figures for `CCO/C([O-])=N/c1c[n+](N2CCOCC2)no1` were -3.16%, 1.13, 3.21, 0.83 and 36.6%.
Taken in the same sequence, the figures for `CC/C(=C(/CC)c1ccc(O)cc1)c1ccc(O)cc1` were 48.1%, 0.36, -4.53, 0.65 and 38.5%.
The corresponding values for `CCN(CC)C(C)CN1c2ccccc2Sc2ccccc21` (stereo not given) are -20.5%, 1.11, -4.48, 0.98 and 54.5%.
As for `CCCCC1C(=O)N(c2ccccc2)N(c2ccc(O)cc2)C1=O` (stereo not given), the inhibition in test [1] was -30.1%. In test [2], this compound returned a score of 0.89. The rescue above control in test [3] was -3.48. In test [4], the cytochrome c release ratio was found to be 0.98. Besides, the inhibition of aggregation in test [5] was found to be 61%.
Regarding `NC(=O)c1ncn([C@@H]2O[C@H](CO)[C@@H](O)[C@H]2O)n1`, the inhibition in test [1] is 21%. In addition, the score in test [2] worked out at 1.56. The rescue above control in test [3] is -2.31. In addition, the cytochrome c release ratio in test [4] was 1.02. This compound also yielded an inhibition of aggregation in test [5] of 21.6%.
Taken in the same sequence, the figures for `NC(=O)N/N=C/c1ccc([N+](=O)[O-])o1` were 21.9%, 1.11, 14.1, 1.45 and 74.9%.
For `Nc1ccc(C(=O)NCC(=O)O)cc1`, the inhibition in test [1] was 5.11%. In test [2], this compound came in with a score of 1.21. This compound also showed a rescue above control in test [3] of 11.2. For the same compound, in test [4], the cytochrome c release ratio came out at 1.41. In test [5], this compound had an inhibition of aggregation of 83.6%.
The corresponding values for `CCn1cc(C(=O)O)c(=O)c2cc(F)c(N3CCNC(C)C3)c(F)c21` (stereo not given) are -6.75%, 1.15, 3.68, 1.13 and 80.3%.
